High-throughput results deposited in PubChem by National Center for Advancing Translational Sciences (NCATS).
TDP1 cell noCPT – qHTS for Inhibitors of human tyrosyl-DNA phosphodiesterase 1 (TDP1): qHTS in cells in absence of CPT | Potency, µM (doses to about 46.2 µM), most hits filed as inhibitors | DT40 Tdp1-/- hTDP1 cells, no CPT, ATP luminescence, 48 h | 420,000 tested, 15% active; also: nearly all actives have a fitted effect of over 55% in size
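No-CPT arm: Tdp1-/-;hTDP1 DT40 cells (400/well) plus compounds, incubated ≥48 hr at 37 °C. Readout CellTiter-Glo luminescence.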
TDP1 cell CPT – DT40-hTDP1 cell growth loss with CPT; Potency, µM (series often up to 46.2 µM), actives largely listed as inhibitors; 420,000 tested, 12% active; chicken DT40 Tdp1-/-;hTDP1 cells + 20 nM CPT, ATP luminescence, 48 h; also: nearly all actives have a fitted effect of over 55% in size
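Cell growth measured by CellTiter-Glo luminescence after a minimum 48 h, 37 C compound exposure with 20 nM CPT in Tdp1-knockout DT40 cells stably expressing hTDP1, seeded 400/well; qHTS titration format.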
12-LOX inh – ALOX12 (human) lipoxygenase inhibition. 580,000 tested, 1.1% active. purified 12hLO, xylenol orange hydroperoxide absorbance. AID 1671190. P18054. Potency, µM (top dose mostly 108 µM), actives largely listed as inhibitors
Target sequence (P18054 whole entry, looked up): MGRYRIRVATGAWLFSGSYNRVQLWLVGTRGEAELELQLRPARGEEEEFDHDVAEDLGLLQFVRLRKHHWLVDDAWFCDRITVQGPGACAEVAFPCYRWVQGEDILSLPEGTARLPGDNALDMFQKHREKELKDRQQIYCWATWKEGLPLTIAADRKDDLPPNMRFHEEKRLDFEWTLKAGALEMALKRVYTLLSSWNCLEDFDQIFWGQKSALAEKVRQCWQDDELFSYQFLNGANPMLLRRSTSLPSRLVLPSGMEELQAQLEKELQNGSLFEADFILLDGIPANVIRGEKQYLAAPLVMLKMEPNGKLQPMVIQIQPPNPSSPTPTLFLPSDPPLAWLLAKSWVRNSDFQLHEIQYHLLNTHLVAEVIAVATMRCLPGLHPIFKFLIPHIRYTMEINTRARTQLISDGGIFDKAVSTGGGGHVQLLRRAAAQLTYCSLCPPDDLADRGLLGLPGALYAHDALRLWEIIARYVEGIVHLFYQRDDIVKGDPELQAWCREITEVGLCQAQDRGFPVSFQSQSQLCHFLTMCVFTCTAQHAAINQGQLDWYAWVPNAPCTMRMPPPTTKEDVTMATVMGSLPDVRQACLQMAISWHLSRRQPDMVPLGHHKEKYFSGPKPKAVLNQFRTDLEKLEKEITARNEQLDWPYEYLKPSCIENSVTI
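Purified human 12hLO at 150 nM in 25 mM Hepes, 0.01% Triton X-100, pH 7.0, preincubated 15 min at room temperature with compound. Reaction started with 40 uM arachidonic acid, 30 min at room temperature. Hydroperoxide measured by Fe-xylenol orange, 573/405 nm absorbance ratio.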
HT1080 IDH1KD tx – kills HT-1080 cells with IDH1 knockdown; HT-1080 IDH1 knockdown viability, ATP luminescence, 48 h; Potency, µM (series often up to 46.1 µM), usual class: cytotoxic; 360,000 tested, 2% active; AID 686971
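Cytotoxicity counter-line: IDH1KD HT-1080, 48 h, CellTiter-Glo. Curves classed by r2, magnitude and activity.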
HT1080NT lethal – kills 2HG-producing HT-1080-NT fibrosarcoma cells; Potency, µM (doses to about 46.1 µM), usual class: cytotoxic; HT-1080-NT fibrosarcoma viability, CellTiter-Glo ATP luminescence, 48 h; 360,000 tested, 1.6% active;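 also: NT is the 2HG producing partner of a matched IDH1 knockdown line; nearly all actives have a fitted effect of over 55% in size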
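Read-out is CellTiter-Glo luminescence after 10 minutes at room temperature, following 48 hours' compound treatment of HT-1080-NT cells (750 cells/well, RPMI, 5% FBS, 37 degrees C).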
IL-1B inflam inh – inhibitors of inflammasome signaling (IL-1 beta secretion); activity change, % at 57.5 µM; 360,000 tested, 4.7% active; THP-1 LPS/ATP IL-1B secretion, AlphaLISA, 16 h; active compounds read low; AID 743279; in the data active = activity change below about -50%; inconclusive = mostly about -30% to -49%
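THP-1 cells pretreated 1 hr with compounds (up to 57.5 uM final), then stimulated with LPS (250 ng/mL final) plus ATP (1.25 mM final); secreted IL-1B measured by AlphaLISA after 16 hr, decreased signal indicating inhibition.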
Hits are given with their value; . = inactive; ? = inconclusive; / = no result shown; [ ] = remark or other dose. Only a selection was taken, and hits are over-represented in it overall. Unless noted, calls follow the shape of the dose curve; as a rule, active = well fitted curve in the direction sought with a large enough effect; inconclusive = small, poorly fitted or top-dose-only effect, or another doubt; inactive = no such curve, though single readings can be large; an effect the other way counts as inactive or inconclusive.

SMILES	TDP1 cell noCPT	TDP1 cell CPT	12-LOX inh	HT1080 IDH1KD tx	HT1080NT lethal	IL-1B inflam inh
O=C(c1ccccn1)N1CCC2(CC1)CC(OCC1CC1)CCO2 (stereo not given)	/	/	.	/	/	/
CCN(CC)CCOc1nnc(-c2ccc(OC)cc2)c2ccccc12	?	?	.	.	.	.
CN(C)S(=O)(=O)c1ccc(NC(=S)NC(=O)C2CCC2)cc1	.	.	?	.	.	.
CCCCOC(=O)c1ccc(NC(=S)NC(=O)c2c(Br)c(C)nn2C)cc1	21µM	?	.	.	.	.
COc1ccccc1NC(=O)CSc1nnc(C)s1	.	.	.	.	.	.
COc1ccc(NC(=O)C(c2ccc(OC)cc2)N(Cc2ccco2)C(=O)CC2NC(=O)NC2=O)cc1 (stereo not given)	.	.	.	.	.	.
CCc1c(C(C)=O)oc2ccc(C)cc12	/	/	.	/	/	/
CCNC(=O)C1(C)CCN(Cc2csc(-c3ccccc3)n2)C1 (stereo not given)	12µM	?	.	.	.	.
COc1ccc(C)cc1C(C)NC(=O)c1n[nH]c(=O)c2ccccc12 (stereo not given)	/	/	.	/	/	/
O=C(NCCC1CCN(C(=O)Nc2cccc(F)c2)CC1)C1CCCC1	/	/	.	/	/	/
CCOc1ccc(S(=O)(=O)Nc2nc3ccccc3nc2Nc2ccc(N(C)C)cc2)cc1	/	/	.	/	/	/
Cc1cc(C)c(C)c(OCCCCN(C)Cc2ccccc2)c1	20.6µM	?	.	.	.	.
C=CCn1c(CCC(=O)O)ccc1-c1ccccc1	?	.	.	.	.	-77
O=C(Cc1cccs1)N(Cc1cccnc1)C1CC1	/	/	.	/	/	/
COc1cccc(NC(=O)NCc2ccc3c(c2)CCN3C(=O)c2ccccc2)c1	?	?	.	/	/	/
O=C(COc1ccccc1)Nc1ccc(-c2nnc(-c3ccco3)o2)cc1	.	.	.	11.6µM	9.2µM	.
CCOc1ccc(S(=O)(=O)NCCc2csc3nc(-c4cccc(C)c4)nn23)cc1	18µM	?	.	/	/	/
CN(Cc1ccccc1)S(=O)(=O)c1ccc2c(c1)NC(=O)CS2	/	/	.	/	/	/
Cc1ccc(C)c(N2CCN(C(=O)c3cc4sccc4n3C)CC2)c1	?	?	.	?	?	.
Cc1ccc(C(=O)N2CCN=C2SCc2ccc([N+](=O)[O-])cc2)cc1C	?	?	.	.	.	-85
Cc1cc(Cl)cc(Cl)c1OCCOCCN(C)C	15µM	?	.	.	.	.
CCn1c(C)nc2cc(N)ccc21	.	.	.	.	.	.
O=C(Nc1ccc(Br)cc1)Nc1nc2c(s1)CCCCCC2	18.4µM	14.6µM	.	/	/	/
CC(C)Oc1ccc(CNC(=O)c2ccc3c(c2)N(Cc2ccc(F)cc2)CCS3)cc1	7.3µM	10µM	.	/	/	/
Cc1ncccc1C(=O)N1CCCC(c2cc(C(=O)Nc3ccc(C(C)(C)C)cc3)no2)C1 (stereo not given)	11.6µM	13µM	.	?	20.6µM	.
SMILES	TDP1 cell noCPT	TDP1 cell CPT	12-LOX inh	HT1080 IDH1KD tx	HT1080NT lethal	IL-1B inflam inh
COCCn1ncc(N2CCC(C(=O)NCc3ccc(OC)c(OC)c3)C2)cc1=O (stereo not given)	/	/	.	/	/	/
COc1cccc(C(=O)Oc2ccc(C(=O)COC(=O)c3ccco3)cc2)c1	/	/	.	/	/	/
COc1ccc(/C=N/NC(=S)N[C@H]2CC3CCC2C3)cc1 (stereo not given in full)	?	?	10µM	.	.	.
CCOC(=O)c1cnc2c(C)cccc2c1Nc1cccc([N+](=O)[O-])c1	/	/	.	/	/	/
Cc1cccc(/C=C(\c2nc3ccccc3[nH]2)S(=O)(=O)c2ccccc2)c1	2.59µM	4.11µM	.	9.2µM	9.2µM	-110.1
COc1ccc(Cn2ccc3nc(C)c(C(=O)N4CCN(c5ccccc5)CC4)cc3c2=O)cc1	.	.	.	/	/	/
CCc1cccc(NC(=O)C2CCCN(c3cnn(Cc4ccccc4)c(=O)c3)C2)c1 (stereo not given)	/	/	40µM	/	/	/
O=S(=O)(c1ccccc1Cl)N1CCN(c2nc(-c3cccs3)nc3ccccc23)CC1	10µM	7.9µM	/	.	.	/
Cc1ccc(NS(=O)(=O)c2ccc(NC(=O)c3cccs3)cc2)c(C)c1	?	?	.	.	.	.
CCn1nc(-c2ccc(C)c(S(=O)(=O)N3CCCC3)c2)c2c(c1=O)CCCC2	/	/	.	/	/	/
O=C(Nc1cccc(C(F)(F)F)c1)Nc1cccs1	21µM	?	?	/	/	/
COc1cc(NC(=O)CSc2nc3nc(C)c(Cc4ccccc4Cl)c(C)n3n2)cc(OC)c1	?	?	.	/	/	/
Cc1ccc(NC(=O)C2CCCN(S(=O)(=O)c3cccc4nsnc34)C2)cc1C (stereo not given)	18µM	?	.	/	/	/
COc1ccc(NC(=O)NC[C@H]2O[C@@H]3C[C@@H](CC(=O)N4CCOCC4)O[C@@H]3[C@@H]2O)cc1	/	/	.	/	/	/
COc1cc(OC)cc(-c2c(-c3cccs3)c3cc(-c4ccc5c(c4)OCCO5)ccc3n2C)c1	15µM	?	.	.	.	.
O=C(COc1ccc(Cl)cc1)Nc1nc(-c2cccs2)cs1	?	?	.	.	.	.
O=C(NCCCO)c1nc(-c2cccc3[nH]ccc23)no1	/	/	.	/	/	/
COc1ccc(O)c(C(=O)c2coc(=N)c(C(=O)Nc3ccc(SC(F)F)cc3)c2)c1	18.4µM	?	.	.	.	-54.4
O=C(NCc1n[nH]c(=S)n1Cc1ccccc1)c1ccccc1	.	.	.	.	.	.
COc1ccc(OCC(=O)Nc2ccc(O)c(-c3nc4ccccc4s3)c2)cc1	?	0.82µM	.	/	/	/
O=C(C1CCCN(S(=O)(=O)c2cccs2)C1)N1CCN(c2cccc(Cl)c2)CC1 (stereo not given)	15µM	21µM	?	/	/	/
